Compound activity (PubChem BioAssay)
dFosB act-1 = enhances mouse delta FosB homodimer DNA binding; activation, % at 25 µM; P13346; purified delta FosB, TAMRA-CDK5 oligo fluorescence polarization; percent of positive-control signal above neutral wells; 340,000 compounds, 0.99% hits; AID 493131;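 active = mean activation above about 17%, with every replicate also reaching it, limit read from the data, passing the limit was not always enough; inconclusive = only one of the two conditions met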
RAD52 inh = blocks human RAD52 DNA annealing | recombinant RAD52 DNA annealing, FRET fluorescence | AID 651710 | 360,000 compounds, 0.46% hits | inhibition, % at 18.7 µM | P43351;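 active = every replicate showing at least 50% inhibition; inconclusive = mean inhibition at least 50% but not in every replicate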
F508del corr = CFTR F508del correction in bronchial cells; CFBE cells, YFP halide quenching; stimulated with forskolin plus potentiator P3; % fluorescence drop versus neutral controls; activity (quench increase), % at 7.58 µM; 350,000 compounds, 0.36% hits; AID 720511;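 active = mean added fluorescence quench of at least 8% versus neutral control, with both replicates also reaching 8%; inconclusive = only one of the mean or replicate conditions met; inactive = mean below 8% and not both replicates reaching 8%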;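 note: cells transiently co-express mutant CFTR-F508del with the halide-sensitive YFP; corrector assay measuring rescue of mutant channel to the surface after 24 h compound exposure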
Glyco luc inh = blocks N-linked glycosylation in D54 reporter cells; D54 ERlucT glycosylation luciferase reporter, 24 h; percent of 100 nM tunicamycin response; reporter increase, % at 12.5 µM; 360,000 compounds, 0.23% hits; AID 588692;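 active = mean luciferase reporter signal, scaled so untreated is 0 and the glycosylation-blocking control 100, at or above a set limit in every replicate; inconclusive = mean reaches the limit but not every replicate does; inactive = mean below the limit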;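 note: luciferase carries N-glycosylation sites so blocking glycosylation raises the light; 0% = median of neutral control wells and 100% = median of 100 nM tunicamycin wells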
PvdQ acylase = blocks Pseudomonas aeruginosa PvdQ acylase activity. 340,000 compounds, 0.063% hits. inhibition, % at 10 µM. purified PvdQ acylase, fluorescence plate reader; in the data active = inhibition above about 30%, passing the limit was not always enough; inconclusive = no clear call, values can overlap the other calls;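 note: 0% = vehicle neutral wells and 100% = reference inhibitor wells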
RAD54 branch = blocks human RAD54 Holliday junction branch migration | FAM/BHQ fluorescence | inhibition, % at 10.4 µM | 360,000 compounds, 0.14% hits | AID 602329;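 active = mean normalized replicate activity at least 40 and at least half of replicates scoring 40 or more; inconclusive = only one of the two criteria met; inactive = mean below 40 and under half of replicates reaching 40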;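 note: 0% = median of neutral control wells and 100% = median of positive control wells; inhibitors cause a drop in the FAM fluorescence signal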
Target sequence (Q92698 whole entry, looked up): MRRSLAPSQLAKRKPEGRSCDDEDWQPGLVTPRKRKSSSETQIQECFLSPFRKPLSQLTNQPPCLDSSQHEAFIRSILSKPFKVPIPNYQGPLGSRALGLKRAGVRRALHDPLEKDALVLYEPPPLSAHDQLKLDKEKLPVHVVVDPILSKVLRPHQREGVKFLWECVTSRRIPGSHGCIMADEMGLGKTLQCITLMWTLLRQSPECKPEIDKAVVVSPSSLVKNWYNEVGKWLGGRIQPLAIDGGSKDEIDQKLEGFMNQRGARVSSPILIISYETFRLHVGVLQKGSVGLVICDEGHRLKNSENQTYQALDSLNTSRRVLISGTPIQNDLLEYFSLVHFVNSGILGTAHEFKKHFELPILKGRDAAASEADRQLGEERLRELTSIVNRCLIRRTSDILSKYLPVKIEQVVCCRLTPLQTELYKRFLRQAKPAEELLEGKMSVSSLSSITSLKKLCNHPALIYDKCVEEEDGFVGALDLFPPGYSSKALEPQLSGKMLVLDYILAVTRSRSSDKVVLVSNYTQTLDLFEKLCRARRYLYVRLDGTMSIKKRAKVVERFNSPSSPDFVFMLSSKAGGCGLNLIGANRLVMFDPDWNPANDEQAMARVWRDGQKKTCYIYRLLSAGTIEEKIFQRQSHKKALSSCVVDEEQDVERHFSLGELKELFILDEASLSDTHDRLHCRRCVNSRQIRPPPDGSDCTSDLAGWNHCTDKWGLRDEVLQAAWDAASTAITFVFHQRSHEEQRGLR
dFosB act-2 = enhances mouse delta FosB homodimer binding to DNA; shares compounds with dFosB act-1; purified delta FosB, TAMRA-CDK5 oligo fluorescence polarization; normalised: neutral wells 0, positive control 100; activation, % at 24.9 µM; 2,400 tested, under 10 active; AID 588690;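 active = highest replicate activation at or above 34% and every replicate reaching that threshold; inconclusive = meets only one of the two criteria; inactive = meets neither criterion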;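 note: higher polarization means more probe DNA bound by delta FosB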
* hit, by the source's call; ? = inconclusive; / = not tested or not shown. A selection: hits, their analogues and other compounds. The true share with any hit is near 1.5%.

SMILES	dFosB act-1	RAD52 inh	F508del corr	Glyco luc inh	PvdQ acylase	RAD54 branch	dFosB act-2
CC(C)NC(=O)NC(=O)COC(=O)c1ccc(OC(F)(F)F)cc1	-0.6	/	/	-4.1	11.6	4.8	/
COc1ccc(-n2nc(C(=O)Nc3ccc(OC)c(OC)c3)c3c4ccccc4n(C)c3c2=O)cc1	27.4*	/	/	0.6	-13.4	13.6	1.5
COc1ccc(Br)cc1/C=C/C(=O)OCC(=O)NCCc1ccc(S(N)(=O)=O)cc1	21.8*	-15.4	-1.4	-1.5	-0.8	2.5	3.9
O=C(Nc1ccc(F)cc1)N1CCCCN2[C@@H](CO)[C@H](c3ccc(-c4ccccc4F)cc3)[C@@H]2C1	/	20.0	-1.0	/	/	0.6	/
O=C(COC(=O)c1cc(NS(=O)(=O)c2cccs2)ccc1O)Nc1ccc(F)c(F)c1F	22.0*	-10.3	3.1	1.2	-14.0	-5.8	-19.5
COc1cc(NS(=O)(=O)c2ccc(NC(=S)NC(=O)/C=C/c3ccc(OC)c(OC)c3)cc2)ncn1	1.8	-42.7	-3.9	0.9	4.4	2.2	/
CC(C)NC(=O)N(C)C[C@H]1OCCCC[C@H](C)Oc2ccc(NS(=O)(=O)c3ccccc3)cc2C(=O)N([C@@H](C)CO)C[C@H]1C	/	5.0	1.4	/	/	0.9	/
O=C(NCCNC(=O)c1cc(OCC(F)(F)F)ccc1OCC(F)(F)F)Nc1ccc(OC(F)(F)F)cc1	38.1*	/	/	-2.6	-4.7	/	-4.1
C#CCOCCOCCOCCNc1nc(N2CCN(C(=O)CCCCCCCCCCNC(=O)Cn3cc(C[C@@H](C)O)nn3)CC2)nc(N2CCN(C(=O)CCCCCCCCCCNC(=O)[C@@H]([C@H](C)CC)n3cc(CCCCCN)nn3)CC2)n1	-340.1	/	/	-22.6	-7.4	2.3	/
COc1ccc(-c2noc(CSc3nc(N)c(-c4ccccc4)c(=O)[nH]3)n2)cc1	61.6*	4.7	1.1	0.6	-16.5	13.4	-1.2
COc1ccccc1S(=O)(=O)N1C[C@H](O)COC[C@H]2O[C@@H](CC(=O)O)CC[C@@H]21	/	5.6	0.3	/	/	-4.4	/
COc1cc(C(=O)NCc2ccc(S(N)(=O)=O)cc2)ccc1OCC(=O)Nc1cccc(C(F)(F)F)c1	16.6*	4.0	3.3	-0.4	-17.0	/	0.9
CCOC(=O)c1sc(NC(=O)CSc2nc3c(cc2C#N)CCCCCC3)c(C#N)c1C	18.6*	/	/	-1.2	1.9	-7.5	4.1
Nc1nc(NCCCN2CCOCC2)nc(Nc2ccc(Cl)cc2)c1[N+](=O)[O-]	/	3.5	-4.4	15.9	/	4.5	/
N#C/C(=C\c1ccc[nH]1)C(=O)Nc1ccccc1Cl	65.7*	-44.6	-1.8	1.0	-13.0	-23.7	2.8
CC(=O)Nc1ccc2nc(NC(=O)c3cccs3)sc2c1	22.2*	1.8	3.5	-10.0	-13.6	-10.1	-1.7
CCOC(=O)/C=C/C(=O)Nc1ccc(Oc2ccccc2)cc1	-5.4	-8.9	1.6	-6.1	0.4	/	/
CCSc1ccc(C(=O)Nc2ccc(Br)cn2)cc1[N+](=O)[O-]	18.8*	-0.4	2.4	-7.0	-14.5	/	-6.8
CCCN(C)C[C@H]1OCCCC[C@H](C)Oc2ccc(NS(=O)(=O)c3ccc(F)cc3)cc2C(=O)N([C@H](C)CO)C[C@H]1C	/	33.5	-1.0	/	/	4.0	/
CO[C@@H]1CN(C)C(=O)c2cc(NC(=O)c3cnccn3)ccc2OC[C@@H](C)N(CC2CC2)C[C@@H]1C	/	6.9	1.3	/	/	/	/
COc1ccc(OC)c(C2c3[nH]c4ccccc4c3C[C@H]3C(=O)N(C4CC4)CC(=O)N23)c1 (stereo partly specified)	-1.9	8.5	3.2	0.3	-7.9	-3.8	/
CCOC(=O)N1CCN(S(=O)(=O)c2ccc(F)cc2)CC1	-2.9	-12.3	-0.5	0.8	3.1	0.1	/
O=C(CCc1ccccc1)Nc1nc2n(n1)C(c1ccccc1)CC(=O)N2 (stereo unspecified)	27.0*	-11.6	/	-1.8	-4.4	-6.5	-0.7
O=C(COC(=O)c1cc(=O)[nH]c2ccccc12)Nc1nc(-c2ccccc2)cs1	55.4*	-7.7	-0.4	4.1	-6.6	8.4	4.1
CC(=O)Nc1ccc(NC(=O)Nc2ccc3c(c2)N(C)C(=O)CS3)cc1	-3.6	-11.8	0.9	-2.7	-7.9	/	/
SMILES	dFosB act-1	RAD52 inh	F508del corr	Glyco luc inh	PvdQ acylase	RAD54 branch	dFosB act-2
C[C@@H]1CN([C@@H](C)CO)C(=O)c2cc(NC(=O)Cc3ccccc3)ccc2O[C@@H](C)CCCCO[C@H]1CN(C)Cc1ccncc1	/	/	-2.1	/	/	/	/
O=C(COc1ccc([N+](=O)[O-])cc1)Nc1ccccc1C(=O)NC1CC1	25.6*	-8.1	-3.4	-2.9	9.4	/	2.4
COc1ccc2oc(C(=O)OCC(=O)NCCc3ccc(S(N)(=O)=O)cc3)c(C)c2c1	25.7*	-9.3	3.6	2.9	9.3	1.1	5.1
C[C@H]1CN([C@@H](C)CO)C(=O)c2c(c3ccccc3n2C)-c2ccccc2CO[C@@H]1CN(C)C(=O)C1CC1	/	9.4	-0.4	/	/	-0.1	/
CCCN1C[C@H](C)[C@H](OC)CN(C)C(=O)c2ccc(NC(=O)C3CCOCC3)cc2OC[C@H]1C	/	6.5	-1.4	/	/	12.1	/
CC[C@H]1CN2CCc3cc(OC)c(OC)cc3C2C[C@@H]1C[C@H]1NCCc2cc(OC)c(OC)cc21 (stereo partly specified)	4.1	-0.7	-9.5	-19.6	-2.0	15.5	/
O=c1[nH]c(SCc2ccc(F)cc2)nc2c1cnn2-c1ccc(F)cc1	35.0*	-5.8	1.1	2.2	-13.6	-3.0	2.3
O=C(Nc1ccccc1)Nc1ccc2c(c1)[C@H]1C[C@@H](CC(=O)N3CCOCC3)O[C@H](CO)[C@H]1O2	/	/	-0.1	/	/	-8.9	/
COc1ccc(N(CC(=O)NC2CCCCCC2)S(=O)(=O)c2ccc(C)cc2)cc1OC	26.8*	-12.6	1.2	-2.4	-6.7	1.1	-0.9
NC1=NC(=O)/C(=C/c2ccc(OCC(=O)O)cc2)S1	-6.1	-13.2	-2.1	-1.7	-3.6	-1.5	/
COCC(=O)N(C)C[C@@H]1Oc2ncc(-c3ccccc3C)cc2C(=O)N([C@@H](C)CO)C[C@H]1C	/	0.1	-3.4	/	/	5.5	/
NS(=O)(=O)c1ccc(NC(=O)COC(=O)/C(=C/c2cccs2)c2cccs2)cc1	27.1*	-8.6	5.0	-3.6	-1.4	1.9	1.4
COc1ccc(NC(=O)CN(c2ccc(OC)cc2)S(=O)(=O)c2ccc(OC)c(OC)c2)cc1	52.1*	-1.6	-2.0	-2.9	2.7	2.4	5.6
O=C1C2=C(NC(=S)NC2c2ccc(Cl)cc2)NC(c2ccc(Cl)cc2)N1c1ccc(Cl)cc1 (stereo unspecified)	82.1*	/	/	-0.2	-1.2	6.6	-0.1
COc1ccccc1-n1c(SC)nc2c(sc(=S)n2-c2ccccc2)c1=O	24.2*	-9.0	-0.3	0.4	0.9	-5.5	0.8
C[C@@H]1CN([C@H](C)CO)S(=O)(=O)c2ccc(-c3ccc(C#N)cc3)cc2O[C@@H]1CN(C)Cc1cccc(F)c1	/	10.6	5.8	/	/	4.0	/
O=C(N/N=C/c1ccncc1)c1ccc(NC(=O)c2cccc(Cl)c2)cc1	39.3*	-19.4	4.1	-2.9	-10.0	/	3.1
Cc1cc(C)c(NS(=O)(=O)c2ccc(NC(=O)c3cccs3)cc2)c(C)c1	26.4*	/	/	-5.4	-11.6	/	-6.7
